# Results reported in PubChem BioAssay AID652141 (The Scripps Research Institute Molecular Screening Center, 2013).
# Among all 5,600 compounds or so, about 4,500 (80%) were called active. So high a share suggests a set chosen from earlier hits. Only a sample is shown. Unmarked numbers belong to inactive results. Rule as the data show it: active = inhibition above about 10%; inactive = the rest.
# Assay: inhibition of coupled GDH and TPI enzymes – biochemical, fluorescence, high throughput, artefact control for M. tuberculosis FBA inhibitor project (AID 652141)
# Details: GDH-TPI coupled enzyme counterscreen, at 1 µM, active compounds read high
row,SMILES,inhibition
1,COc1ccc2c3c(c(=O)oc2c1OCC(=O)C(C)(C)C)CCCC3,51% (active)
2,Cc1nc2ccc(NC(=O)N3CCC(c4ccccc4)C3)cc2nc1C (centres undefined),70.1% (active)
3,O=C(CCc1ccccc1)Nc1cccc(-c2nnc(-c3ccco3)o2)c1,69.8% (active)
4,Cc1ccc(-c2nc3ccccc3c(=O)n2-c2ccc(Br)cn2)cc1,98.6% (active)
5,CCOC(=O)c1c(-c2ccccc2)oc2ccc(OCC(N)=O)cc12,126% (active)
6,O=C(NCCN1CCOCC1)c1ccc2c(c1)N(Cc1ccc(Cl)cc1)CCS2,48.2% (active)
7,O=C(Nc1ncc2c(n1)-c1ccccc1OC2)c1ccc(Cl)cc1,82.3% (active)
8,CCOC(=O)c1cc2cc(C)ccc2[nH]1,42.5% (active)
9,CN1c2ccc(C=O)c3c(C=O)ccc(c23)N(C)C1(C)C,19.9% (active)
10,CC(C)(C)NC(=O)COc1ccc(CNc2ccc3[nH]c(=O)[nH]c3c2)cc1,2.64%
11,CN(C)c1ccc(/C=N/NC(=O)C(O)c2ccc(Br)cc2)cc1 (centres undefined),64% (active)
12,COc1ccc(-c2cn3ccc(C)cc3n2)cc1,-5%
13,COCCCn1c(C(=O)NC2CCCCC2)cc2c(=O)n3cccc(C)c3nc21,53.1% (active)
14,COc1ccc2[nH]c3c(=O)n(Cc4ccco4)cnc3c2c1,-2.61%
15,O=C(CN1C(=O)c2cccc3cccc(c23)C1=O)N1CCCCC1,53.9% (active)
16,COc1ccc2oc(=O)c(C(=O)NCc3ccccn3)cc2c1,-4.05%
17,O=C(NC1CCN(Cc2ccccc2)CC1)c1cc(Br)c(Br)[nH]1,"764% [above what the read-out allows, likely interference] (active)"

row,SMILES,inhibition
1,C[C@H](O)[C@@H]1C(=O)N2CCc3c([nH]c4ccccc34)[C@@H]2C[C@@H]1N(C)C(=O)Nc1ccc(F)cc1,182% (active)
2,CCOc1c2ccc(C(=O)NC3CCCc4ccccc43)cc2nn1CC (centres undefined),7.23%
3,Cc1cc(OCc2cc(C(=O)O)oc2C)c2c3c(c(=O)oc2c1)CCCC3,89.5% (active)
4,C=CCNC(=O)c1ccc2c3n(nc2c1)-c1ccc(C)cc1CO3,160% (active)
5,O=C(Nc1cccc2ccccc12)N1CCC2(CC1)OCCO2,93.7% (active)
6,CCN1CCN(C(=O)c2cc3cc4ccc(OC)cc4nc3s2)CC1,74.1% (active)
7,CCCCOc1ccc(-c2nnc(-c3ccco3)o2)cc1,140% (active)
8,Cc1ccc(S(=O)(=O)N2C[C@@H](C)[C@]3(C2)[C@H](O)[C@H](OC(=O)NCc2ccccc2)C[C@H]2C(=O)N(c4ccccc4)C(=O)[C@H]23)cc1,-1.04%
9,CCCC1OC23CCCCC2C(C#N)(C#N)C1(C#N)C(=N)O3 (centres undefined),-5.15%
10,COc1ccc(C2NC(=O)c3ccccc3N2)cc1 (centres undefined),122% (active)
11,CC1(C)CC(=O)c2cc(OCC(=O)NCC3CCCO3)ccc2O1 (centres undefined),-4.8%
12,COCCCn1c(CCC(=O)O)ccc1-c1ccc(F)cc1,43.6% (active)
13,COCCN(CCOC)c1nc(N)c2c(N)nc3c(c2c1C#N)CC(=O)N3Cc1ccc(Cl)cc1,79% (active)
14,CCCCN(CCCC)CC(O)Cn1c2ccccc2c(=O)c2ccccc21 (centres undefined),87.8% (active)
15,c1ccc(Cc2c(-c3ccco3)nc3c4ccccc4ccn23)cc1,95.6% (active)
16,COc1ccccc1-c1oc2ccccc2c1C#CCCCCO,145% (active)
17,O=C1C(=O)N(c2ccccc2)C(c2ccccc2)C1c1ccccc1 (centres undefined),0.69%
